Compounds with a hit are over-represented: about 2.4% of the library has one in this group of screens.
D2 ag-1 – Beta-Arrestin HTS for Positive Allosteric Modulators of the Human D2 Dopamine Receptor: Agonists | D(2) dopamine receptor (Homo sapiens), P14416 | DiscoveRx PathHunter D2 beta-arrestin, luminescence, 90 min; 100% = 57 uM dopamine signal | activation, % (no concentration beside the values) | 0.084% of 360,000 active; in the data active = activation above about 40%; inconclusive = between about 15% and that limit
Target sequence (P14416 whole entry, looked up): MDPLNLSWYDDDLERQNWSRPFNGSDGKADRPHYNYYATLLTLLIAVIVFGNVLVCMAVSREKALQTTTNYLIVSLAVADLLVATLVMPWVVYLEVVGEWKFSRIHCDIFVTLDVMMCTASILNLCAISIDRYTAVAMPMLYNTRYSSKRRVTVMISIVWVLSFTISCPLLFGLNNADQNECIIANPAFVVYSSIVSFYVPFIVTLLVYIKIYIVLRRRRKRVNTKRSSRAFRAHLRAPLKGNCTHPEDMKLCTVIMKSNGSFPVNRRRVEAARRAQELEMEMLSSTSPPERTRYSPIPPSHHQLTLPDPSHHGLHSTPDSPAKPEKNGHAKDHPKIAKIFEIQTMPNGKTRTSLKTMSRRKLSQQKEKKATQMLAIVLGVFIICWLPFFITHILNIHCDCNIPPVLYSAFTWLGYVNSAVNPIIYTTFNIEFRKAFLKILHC
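Agonist mode: compounds alone added to overnight-plated D2 PathHunter cells for 90 min at 37 C, with 57 uM final dopamine (EC100) defining full response. Beta-arrestin recruitment detected by chemiluminescent reagent, read after 1 h at ambient temperature.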
D2 PAM-1 – HTS Assay for Positive Allosteric Modulators of the Human D2 Dopamine Receptor: Primary Screen for Potentiators; D(2) dopamine receptor (Homo sapiens), P14416; HEK293 T-REx D2, calcium flux, EC20 dopamine potentiation; potentiation, % at 10 µM; 0.34% of 340,000 active;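 active = potentiation over 3 SD above the plate norm, cut at about 30% in these data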; note: 0% is about no effect
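Primary screen. Calcium kinetics in induced HEK293 T-REx D2 cells: compound pre-addition 180 s, EC20 dopamine, 180 s more.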
D2 ag-2 – HTS Assay for Allosteric Agonists of the Human D2 Dopamine Receptor: Primary Screen for Agonists; HEK293 T-REx D2 cells, calcium flux agonist mode; activation, % at 2 µM; 0.53% of 340,000 active;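 active = activation over 3 SD above normal in the single-dose calcium agonist read, cut at about 30% in these data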; note: 0% is about no effect
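Tetracycline-induced HEK293 T-REx cells with force-coupled D2 receptor, plated overnight at 30 C, loaded with no-wash calcium dye. After a 10 s baseline, compound was pin-added and calcium flux read kinetically for 180 s; calcium rises flagged agonists.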
D2 antagonist – HTS Assay for Allosteric Antagonists of the Human D2 Dopamine Receptor: Primary Screen for Antagonists; D(2) dopamine receptor (Homo sapiens), P14416; HEK293 TREx D2 cells, calcium flux, dopamine EC80; inhibition, % at 10 µM; 2% of 340,000 active; AID 485344, 2010; in the data active = inhibition above about 30%; inactive = below that, where a call was filed; note: 0% is about no effect
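Dopamine at EC80 is the agonist stimulus; test compounds precede it by 180 s. Calcium flux read kinetically in a force-coupled, inducible HEK293 T-REx D2 cell line.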
D2 PAM-2 – Beta-Arrestin HTS for Positive Allosteric Modulators of the Human D2 Dopamine Receptor: Potentiators | DiscoveRx D2 beta-arrestin cells, luminescence, 90 min; 100% = 57 uM dopamine signal | 0.23% of 360,000 active | AID 624464, 2012 | potentiation, % (concentration not given with the values); in the data active = potentiation above about 50%; inconclusive = mostly about 30% to 49%
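D2 cells co-treated with compound plus 50 nM dopamine (EC20) for 90 min at 37 deg C to detect potentiation. Beta-arrestin recruitment was read as enzyme-fragment luminescence after 1 h at ambient temperature. Full response was set by 57 uM dopamine.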
D3 arrestin ag – qHTS of D3 Dopamine Receptor Agonist: D3 Dopamine Receptor B-arrestin Agonist Confirmatory Assay; DiscoveRx D3 beta-arrestin cells, luminescence, 90 min; 4% of 2,300 active; Potency, µM (top dose mostly 76.9 µM), for inactives: top-dose activation, actives largely listed as activators; shares compounds with D2 ag-2; AID 720506, 2013;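 note: potency is the fitted concentration of half-maximal effect; 100% = dopamine control response; nearly all actives have a fitted effect of over 70% in size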
D2 ag-3 – qHTS of D3 Dopamine Receptor Agonist: D2 Dopamine Receptor B-arrestin Agonist Counterscreen; shares compounds with D2 ag-2; DiscoveRx PathHunter D2 beta-arrestin, luminescence, 90 min; response scale: percent relative to full dopamine signal; Potency, µM (series often up to 76.9 µM), inactives show at the highest dose activation, usual class: activators; 5.9% of 2,300 active; AID 720507, 2013; note: potency is the fitted concentration of half-maximal effect; % of control where 0% means no effect; nearly all actives have a fitted effect of over 70% in size
Numbers without * were called inactive; ? = inconclusive; · = no result shown; ! = repeats disagree. Unless noted, calls come from the whole dose curve; as a rule, active = well fitted activation curve with a large enough effect; inconclusive = small, poorly fitted or top-dose-only effect; inactive = flat fitted curve, though single readings scatter.

SMILES	D2 ag-1	D2 PAM-1	D2 ag-2	D2 antagonist	D2 PAM-2	D3 arrestin ag	D2 ag-3
CN1CCN(c2ccccc2N)CC1	0	-6	1	-12	-14	·	·
Cc1cccc(C)c1NC1=NCCCS1	-7	-17	1	-9	4	·	·
CCCN1CCO[C@@H]2c3cc(O)ccc3OC[C@H]21	83*	-13	68*	72*	97*	0.045µM*	0.071µM*
CCc1ccccc1NC(=O)c1cccn(Cc2ccccc2F)c1=O	·	-1	1	·	·	·	·
CN1C[C@H](C(=O)N[C@]2(C)O[C@@]3(O)[C@@H]4CCCN4C(=O)[C@H](Cc4ccccc4)N3C2=O)CC2c3cccc4[nH]cc(c34)C[C@H]21 (stereo partly drawn)	?	-10	81*!	88*!	-6	-2%	?
CN1C(=O)CN=C(c2ccc(Cl)cc2)c2cc(Cl)ccc21	-2	7	-1	34*	0	·	·
Cc1cccc(Cn2cccc(C(=O)Nc3cc(C)on3)c2=O)c1	·	-1	-1	·	·	·	·
c1cc(CNCCc2ccc3c(c2)OCO3)ccn1	4	8	-1	-20	-32	?	3%
O=C1NC(=S)NC(=O)C1=Cc1cccc2cc3ccccc3cc12	-10	10	0	9	-60	·	·
CC(=O)c1cccc(OCC(O)CN2CC=C(c3ccccc3)CC2)c1 (stereo not drawn)	42*	-29	79*	80*	51*	?	?
COC(=O)C1=C(c2ccc(OC(F)(F)F)cc2)C[C@@H]2CC[C@H]1N2C(=O)N1CCOCC1	-7	-2	0	17	0	-3%	5%
O=C1c2ccccc2-c2c1nc1c([n+]2[O-])CCCC1	-13	-6	29	15	-26	-66%	-21%
CCCOC(=O)c1ccccc1C(=O)OCCC	8	7	-1	-5	-8	-8%	-3%
N#Cc1cc2c(nc1SCC(=O)Nc1ccc(C(F)(F)F)cc1)C1CCN2CC1	·	-7	·	·	·	·	·
Cc1nnc(NC(=O)c2cccn(Cc3cccc([N+](=O)[O-])c3)c2=O)s1	·	13	-1	·	·	·	·
NC1CCc2cc(O)c(O)cc2C1 (stereo not drawn)	100*	-28	91*	101*	103*	0.022µM*	0.014µM*
Cc1oc(-c2ccc(Cl)cc2)nc1CN1C(=O)CN=C(c2ccccc2)c2cc(Cl)ccc21	·	-5	3	·	·	·	·
O=c1c2ccccc2nc(/C=C/c2ccccc2F)n1-c1cccc(O)c1	·	2	·	·	·	·	·
Nc1ccc(N2CCN(Cc3ccccc3Cl)CC2)c(Cl)c1	-3	-27	3	28	-11	·	·
Cc1ccccc1CN1C(=O)CN=C(c2ccccc2)c2cc(Cl)ccc21	·	-12	2	·	·	·	·
COC(=O)C1=C(c2ccc(OC(F)(F)F)cc2)C[C@@H]2CC[C@H]1N2C(=O)NCC1CC1	-2	-12	-1	-4	-15	·	·
CCc1ccc(-n2nc(C)c3c2NC(=O)CSC3c2ccc(OC)cc2OC)cc1 (stereo not drawn)	·	-19	-1	·	·	·	·
COc1ccc(CNCCc2c[nH]c3ccccc23)c(OC)c1C	-2	-15	7	33*	-12	-6%	5%
CCN(CC)CCSc1nc2ccccc2c(=O)n1-c1ccc(Cl)cc1	·	0	-4	·	·	·	·
